An excerpt weighted towards active compounds, which were near 6.8% of everything screened.
C diff HTS – C. difficile growth inhibitors, primary screen, HTS; growth activity, negative = inhibition, % at 16 µg/mL (by protocol); actives 0.25% (n = 86,000); Clostridium difficile clinical isolate growth, OD600, 24 h; stronger effect = lower value; AID 1259249, 2017;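 active = mean growth activity at or below -80% and every replicate also at or below -80%; inconclusive = mean at or below -80% but some replicate above -80%; inactive = mean growth activity above -80%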
T cruzi growth-1 – T. cruzi intracellular proliferation inhibitors, primary screen, cell-based, beta-gal Tulahuen parasites, NIH3T3 host, luminescence; actives 5.9% (n = 77,000); inhibition, % at 8.34 µM; AID 624255, 2012; T. cruzi beta-gal in NIH3T3, GalScreen luminescence, 90 h;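 active = mean inhibition above about 93%, with at least 55% of replicates each passing it, limit read from the data, passing the limit was not always enough; inconclusive = only one of those two conditions holds; inactive = neither condition holds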
Pf Dd2 inh – P. falciparum Dd2 growth inhibitors, primary screen, SYBR Green fluorescence, single dose replicates | 72 h; stronger effect = lower value | activity change, % at 10 µM | actives 2.3% (n = 94,000); in the data active = activity change below about -80%; inconclusive = no clear call, values can overlap the other calls
T cruzi growth-2 – T. cruzi intracellular proliferation inhibitors, confirmation, cell-based, NIH3T3 host, beta-gal parasite, luminescence, cherry-pick; shares compounds with T cruzi growth-1; T. cruzi beta-gal in NIH3T3, GalScreen luminescence, 90 h; inhibition, % at 8.35 µM; actives 72% (n = 5,600);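 active = mean replicate inhibition above about 95% and at least 55% of replicates individually reaching it, limit read from the data; inconclusive = only one of the two criteria is met; inactive = neither criterion is met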
T cruzi growth-3 – inhibitors of intracellular T. cruzi replication, confirmation, NIH3T3 host cells, beta-gal parasites, cherry-pick, set 2 | actives 21% (n = 5,600) | AID 651740, 2012 | inhibition, % at 2.09 µM | T. cruzi beta-gal in NIH3T3, GalScreen luminescence, 90 h | shares compounds with T cruzi growth-1;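 active = mean inhibition above about 95%, with at least 55% of replicates also reaching it, limit read from the data; inconclusive = meets just one of the two conditions; inactive = meets neither condition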
NIH3T3 tox – cytotoxicity in mouse NIH/3T3 fibroblasts, confirmation, cytotoxicity control for T. cruzi proliferation inhibitor project, cell-based, cherry-pick, single point | actives 14% (n = 5,600) | shares compounds with T cruzi growth-1 | NIH/3T3 viability, CellTiter-Glo ATP luminescence, 90 h | cytotoxicity (signal decrease), % at 8.35 µM;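 active = mean signal decrease across replicates above about 35% based on untreated-well scatter, with enough replicates individually passing, limit read from the data; inconclusive = no rule stated though some were filed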
3T3 cytotox 2 – NIH/3T3 fibroblast cytotoxicity, confirmation, cytotoxicity control, cell-based, cherry-pick, single point, set 2; NIH/3T3 viability, CellTiter-Glo ATP luminescence, 90 h; actives 56% (n = 5,600); inhibition, % at 24.9 µM; shares compounds with T cruzi growth-1;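 active = mean loss of cell viability signal at or above a set limit, and enough replicates individually reaching it; inconclusive = meets only the mean limit or only the replicate share; inactive = meets neither condition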
Numbers stand for hits.

`COc1cccc(-c2ccc(C3[C@@H]4CN(S(=O)(=O)c5ccccc5)C[C@H]3N4)cc2)c1` (stereo partly specified) gave C diff HTS inactive and Pf Dd2 inh inactive.
For CO[C@H]1CN(C)C(=O)c2ccc(NC(C)=O)cc2OC[C@@H](C)N(Cc2ccccn2)C[C@H]1C the results were T cruzi growth-1 inactive and Pf Dd2 inh inactive.
`CCCC#Cc1ccc2c(c1)O[C@@H](CN(C)Cc1cccnc1)[C@H](C)CN([C@H](C)CO)S2(=O)=O` gave C diff HTS inactive, T cruzi growth-1 119, Pf Dd2 inh inactive, T cruzi growth-2 97, T cruzi growth-3 96, NIH3T3 tox 45 and 3T3 cytotox 2 105.
Cc1ccc(-c2ccc3c(c2)O[C@H](CN(C)Cc2ccncc2)[C@H](C)CN([C@H](C)CO)S3(=O)=O)cc1 was read as C diff HTS inactive, T cruzi growth-1 109, Pf Dd2 inh inactive, T cruzi growth-2 98, T cruzi growth-3 inactive, NIH3T3 tox 49 and 3T3 cytotox 2 47.
Screening COc1ccc(S(=O)(=O)N(C)C[C@@H]2Oc3c(NC(=O)Nc4ccc(F)cc4)cccc3C(=O)N([C@H](C)CO)C[C@@H]2C)cc1 returned C diff HTS inactive, T cruzi growth-1 inactive and Pf Dd2 inh inactive.
For O=C(Nc1ccc(F)cc1)N1CCCCN2[C@@H](CO)[C@@H](c3ccc(-c4ccccc4F)cc3)[C@@H]2C1 the results were C diff HTS inactive, T cruzi growth-1 103, Pf Dd2 inh inactive, T cruzi growth-2 inactive, T cruzi growth-3 106, NIH3T3 tox 106 and 3T3 cytotox 2 104.
C[C@@H]1CCCCO[C@H](CN(C)Cc2ccncc2)[C@H](C)CN([C@H](C)CO)C(=O)c2cc(NC(=O)C3CCCCC3)ccc2O1 was read as C diff HTS inactive and T cruzi growth-1 inactive.
Screening COc1cccc(C#Cc2ccc3c(c2)O[C@@H](CN(C)C(C)=O)[C@@H](C)CN([C@@H](C)CO)S3(=O)=O)c1 returned C diff HTS inactive, T cruzi growth-1 inactive and Pf Dd2 inh inactive.
CC(C)C(=O)Nc1ccc2c(c1)C(=O)N(C)[C@H]1CC[C@@H](CC(=O)NCCCN(C)C)O[C@@H]1CO2 was read as C diff HTS inactive, T cruzi growth-1 inactive and Pf Dd2 inh inactive.
`O=C1CN(Cc2ccc(F)cc2)C[C@@H]2[C@H](c3ccc(-c4ccccc4)cc3)[C@@H](CO)N12` gave C diff HTS inactive and Pf Dd2 inh inactive.
Screening COc1ccc(NC(=O)N(C)C[C@@H]2Oc3c(NC(=O)Nc4ccc(F)cc4)cccc3C(=O)N([C@H](C)CO)C[C@H]2C)cc1 returned C diff HTS inactive, T cruzi growth-1 inactive and Pf Dd2 inh inactive.
Screening CC(=O)N(C)C[C@H]1Oc2cc(C#Cc3ccncc3)ccc2S(=O)(=O)N([C@@H](C)CO)C[C@@H]1C returned C diff HTS inactive, T cruzi growth-1 inactive and Pf Dd2 inh inactive.
Screening O=C(NC1CCCC1)N1CCCCN2[C@H](CO)[C@@H](c3ccc(-c4ccncc4)cc3)[C@H]2C1 returned C diff HTS inactive, T cruzi growth-1 inactive and Pf Dd2 inh inactive.
`O=C(C[C@@H]1CC[C@@H]2[C@H](COC[C@@H](O)CN2Cc2cccc(C(F)(F)F)c2)O1)NCc1ccc(Cl)cc1` gave C diff HTS inactive, T cruzi growth-1 155, Pf Dd2 inh inactive, T cruzi growth-2 inactive, T cruzi growth-3 inactive, NIH3T3 tox inactive and 3T3 cytotox 2 inconclusive.
`O=S(=O)(c1cccs1)N1CCCCN2[C@H](C1)[C@H](c1ccc(C3=CCCCC3)cc1)[C@@H]2CO` gave C diff HTS inactive, T cruzi growth-1 120, Pf Dd2 inh inactive, T cruzi growth-2 109, T cruzi growth-3 inactive, NIH3T3 tox inactive and 3T3 cytotox 2 inconclusive.
`C[C@H](CO)N1C[C@H](C)[C@H](CN(C)C(=O)Nc2ccccc2)Oc2c(NC(=O)Nc3cccc4ccccc34)cccc2C1=O` gave C diff HTS inactive, T cruzi growth-1 110, Pf Dd2 inh inactive, T cruzi growth-2 107, T cruzi growth-3 inactive, NIH3T3 tox inactive and 3T3 cytotox 2 41.
CN(C)C(=O)c1ccc(-c2ccccc2[C@H]2[C@H](C#N)N(C(=O)C3CCCCC3)[C@H]2CO)cc1 was read as C diff HTS inactive and Pf Dd2 inh inactive.
Screening C[C@@H]1CCCCO[C@H](CN(C)C)[C@@H](C)CN([C@@H](C)CO)C(=O)c2cc(NS(=O)(=O)c3ccc(F)cc3)ccc2O1 returned C diff HTS inactive, T cruzi growth-1 inactive and Pf Dd2 inh inactive.
Screening C[C@H](CO)N1C[C@H](C)[C@H](CN(C)C(=O)c2ccccc2)OCCCC[C@H](C)Oc2ccc(NC(=O)c3ccncc3)cc2C1=O returned C diff HTS inactive and T cruzi growth-1 inactive.
COc1ccc(C[C@H]2CCc3cnnn3COC[C@H](C(C)C)NC2=O)cc1 was read as C diff HTS inactive.
`COc1cccc(C#Cc2ccc3c(c2)O[C@@H](CN(C)S(=O)(=O)c2ccccc2F)[C@H](C)CN([C@@H](C)CO)S3(=O)=O)c1` gave C diff HTS inactive, T cruzi growth-1 123, Pf Dd2 inh inactive, T cruzi growth-2 109, T cruzi growth-3 98, NIH3T3 tox inactive and 3T3 cytotox 2 42.
C[C@H](CO)N1C[C@H](C)[C@H](CN(C)C)Oc2cc(C#Cc3cccc(F)c3)ccc2S1(=O)=O was read as C diff HTS inactive, T cruzi growth-1 inactive and Pf Dd2 inh inactive.
CCCC(=O)Nc1ccc2c(c1)C(=O)N(C)C[C@H](OC)[C@H](C)CN(C(C)=O)[C@H](C)CO2 was read as C diff HTS inactive, T cruzi growth-1 inactive and Pf Dd2 inh inactive.
For C[C@H]1CN([C@@H](C)CO)S(=O)(=O)c2ccc(C#CCN(C)C)cc2O[C@H]1CN(C)Cc1ccc(F)cc1 the results were C diff HTS inactive, T cruzi growth-1 inactive and Pf Dd2 inh inactive.
CO[C@H]1CN(C)C(=O)c2ccc(NS(=O)(=O)CC(F)(F)F)cc2OC[C@H](C)N(CC2CCCCC2)C[C@@H]1C was read as C diff HTS inactive and Pf Dd2 inh inactive.
